VHR inh color: VHR1 (DUSP3) phosphatase inhibition; P51452; recombinant VHR phosphatase, colorimetric substrate read-out; inhibition, % at 20 µM; 0.7% of 50,000 active; AID 1992; in the data active = inhibition above about 60%
Target sequence (P51452 whole entry, looked up): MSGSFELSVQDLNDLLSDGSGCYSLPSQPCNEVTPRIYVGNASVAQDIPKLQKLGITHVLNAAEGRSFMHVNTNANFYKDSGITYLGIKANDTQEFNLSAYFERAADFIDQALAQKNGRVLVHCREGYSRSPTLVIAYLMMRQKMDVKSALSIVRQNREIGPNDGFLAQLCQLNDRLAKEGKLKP
A number is an active result; . = inactive. The full list was thinned out, with hits kept by preference.

SMILES | VHR inh color
O=C(O)C12C3CCCC1C32c1ccccc1 (stereo unspecified) | .
O=C(COc1ccc(Cl)cc1)N1CCN(C(=O)COc2ccc3ccccc3c2)CC1 | .
COc1ccc(NC(=O)C2(C)CC3c4ccccc4C2c2ccccc23)cc1 (stereo unspecified) | .
Cc1ccc(C(=O)Nc2cc(-c3nc4ncccc4o3)ccc2C)cc1 | .
CN(c1ccccc1)c1ccc(C=C2C(=O)NC(=O)NC2=O)cc1 | .
CCOc1ccc(N2Cc3ccc(C(=O)NN)cc3C2)cc1 | 91.0
Cc1onc(-c2ccccc2Cl)c1C(=O)N1CCN(c2ccccc2F)CC1 | .
Cc1nc2c(C)c(-c3ccccc3)nn2c(C)c1Cl | .
Cc1cc(/C=N\Nc2ccc([N+](=O)[O-])cn2)c(C)n1-c1ccc(C(=O)O)cc1 | .
CC(=O)Nc1ccc(C2Nc3cc(C)c(C)cc3NC3=C2C(=O)CC(C)(C)C3)cc1 (stereo unspecified) | 100.1
CCOc1cc(N2CCOCC2)c(OCC)cc1N | 88
O=C1NC(=O)N(c2ccc3c(c2)OCO3)C(=O)/C1=C/c1ccc(OCc2cccc(C(=O)O)c2)cc1 | .
COC(=O)C1=C(O)/C(=C\c2c(F)cccc2Cl)N=C1C | .
COC(=O)c1ccc(C2Nc3cc(C)c(C)cc3NC3=C2C(=O)CC(C)(C)C3)cc1 (stereo unspecified) | .
O=C(c1ccccc1)N1CC(=O)N2CCc3ccccc3C2C1 (stereo unspecified) | .
CC(=O)Nc1ccc2c(c1)C1C=CCC1C(C(=O)O)N2 (stereo unspecified) | .
O=C(Oc1ccc(-n2cnnn2)cc1)N1CCOCC1 | 113
O=C1NC(=S)N(c2ccc(Br)cc2)C(=O)/C1=C/C=C/c1ccccc1 | .
Cc1ccc(S(=O)(=O)N2CCN(C(=O)COc3ccc(Cl)cc3)CC2)cc1 | 86.7
CSc1ccc(C2NC(=O)CCC2[N+](=O)[O-])cc1 (stereo unspecified) | 100
Fc1ccc(NC(=S)Nc2cccc3ccccc23)cc1 | .
O=C(O)C/C=C1/Nc2ccc([N+](=O)[O-])cc2OC1=O | .
COc1ccc(NC(=O)c2ccc(I)cc2)cc1Cl | .
CCOc1cc(-c2ccc(O)cc2)cc(=O)c2c(C)oc(C)c12 | .
COC(=O)c1c(-c2ccc(OC)cc2)csc1N | .
SMILES | VHR inh color
COc1ccc(C(=O)Nc2ccc(N3CCN(C(C)=O)CC3)cc2)cc1OC | .
COc1ccc(C(=O)Nc2ccc(S(=O)(=O)Nc3cc(C)on3)cc2)c(OC)c1 | 110
COc1ccc(C2Nc3ccc(C(=O)c4ccccc4)cc3NC3=C2C(=O)CCC3)c(OC)c1 (stereo unspecified) | 68.0
Cc1cc(Br)ccc1N1C(=O)/C(=C/c2ccc(N(C)C)cc2)C(=O)NC1=S | 69
O=C(Nc1ccccc1F)C1(c2ccccc2)CC1(Cl)Cl (stereo unspecified) | .
Cn1cccc1/C=C1/C(=O)NC(=S)N(c2cccc(Cl)c2)C1=O | 75
CCOC(=O)c1c(-c2ccc(C(C)C)cc2)csc1N | .
CCOc1ccc(NC(=O)c2ccc(-c3ccc(Cl)cc3)o2)cc1 | .
Cc1oc2c(CN3CC4(C)CC3CC(C)(C)C4)c(O)ccc2c(=O)c1-c1nc2ccccc2s1 (stereo unspecified) | .
Cc1cc(N2CCOCC2)c2c(c1)c1ccccc1n2C | .
COC(=O)c1c(C)oc2ccc(OC(=O)N3CCOCC3)cc12 | .
COc1ccc2c(c1)C1C=CCC1C(C(=O)O)N2 (stereo unspecified) | .
CCOc1cc(C2Nc3ccccc3NC3=C2C(=O)CC(c2ccc(OC)cc2)C3)cc(Br)c1O (stereo unspecified) | .
O=C1/C(=C/c2ccc(Cl)cc2)SC(=S)N1CCc1ccccc1 | .
CCOc1cc(/C=C2/SC(=S)N(CC)C2=O)ccc1OCc1ccc(Cl)c(Cl)c1 | .
CC1=CC(=O)C=C/C1=N\S(=O)(=O)c1ccc(C)cc1 | .
CCC(=O)N1c2ccc3ccccc3c2C2C=CCC2C1c1ccc(F)cc1 (stereo unspecified) | .
Cc1ccccc1OC(=O)COc1ccc(Cl)cc1Cl | 116
CN(C)c1ccc(NC(=O)c2cccnc2)cc1 | .
O=C(COc1ccccc1)Nc1ccccc1CO | .
O=C(Nc1nccs1)C1(c2ccccc2)CC1(Cl)Cl (stereo unspecified) | .
CN1CCN(C2=NC(=O)/C(=C/c3ccc(Cl)cc3Cl)S2)CC1 | .
CCN1C(=O)/C(=C\c2cc(Cl)c(OCc3ccccc3)c(OC)c2)SC1=S | .
O=C1NC(=S)N(c2cccc(Cl)c2)C(=O)/C1=C\c1ccc(N2CCCC2)cc1 | .
CCOc1cccc(/C=C2/SC(=S)NC2=O)c1O | .
SMILES | VHR inh color
CCOc1ccc(N2C(=O)/C(=C/c3ccccc3C(=O)O)SC2=S)cc1 | .
O=c1oc2cc(O)c([N+](=O)[O-])cc2cc1-c1csc(-c2ccc(Cl)cc2)n1 | .
Cc1ccc(S(=O)(=O)N2CCC(C(=O)O)CC2)c2nsnc12 | .
O=C(Nc1ccc([N+](=O)[O-])cc1)C1C2C3CCC(C3)C12 (stereo unspecified) | 84
COc1cccc(N2C(=O)C(=O)/C(=C(\O)c3ccccc3)C2c2ccccc2OC)c1 (stereo unspecified) | .
O=C(N/N=C\c1cc(Cc2ccccc2Cl)ccc1O)c1cncc(Br)c1 | .
COc1ccc(Br)cc1/C=C/C(=O)Nc1ccc(NC(=O)c2ccccc2)cc1 | .
COc1cccc(N2C(=O)CC(N3CCCCC3)C2=O)c1 (stereo unspecified) | 101.2
Oc1ccc(C2Nc3ccc4ccccc4c3C3C=CCC32)cc1 (stereo unspecified) | 76
CSc1ccc(C2NC(=O)c3ccccc3N2)cc1 (stereo unspecified) | .
Cc1cc(OCC(=O)Nc2sc3c(c2C(N)=O)CCC(C)C3)ccc1Cl (stereo unspecified) | .
C=CCN1C(=O)/C(=C\C=C\c2ccccc2)SC1=S | .
CC(C)(C)NCCCCOc1c(Cl)cccc1Cl | .
COc1cccc(N2C(=O)CC(N3CCC(C)CC3)C2=O)c1 (stereo unspecified) | .
O=C(NC(=S)Nc1ccc2oc3ccccc3c2c1)c1ccccc1 | .
CCOC(=O)c1c(-c2ccc(-c3ccccc3)cc2)csc1N | .
COc1ccccc1C1Nc2ccc(C(=O)c3ccccc3)cc2NC2=C1C(=O)CCC2 (stereo unspecified) | .
CCN1C(=O)/C(=C\c2ccc(-c3ccc(F)cc3)o2)SC1=S | .
Cc1ccc(N=C2NC(=O)/C(=C\c3ccc(C)o3)S2)cc1 | .
O=C(O)C1Nc2c(Cl)cc(Cl)cc2C2C=CCC12 (stereo unspecified) | 97
N/C(Cc1ccc(Cl)cc1)=N\OC(=O)c1ccc(Cl)c([N+](=O)[O-])c1 | .
COc1ccc(C2CC(=O)C3=C(C2)Nc2ccccc2NC3c2cc3c(cc2Cl)OCO3)cc1 (stereo unspecified) | .
O=C(O)C1C2CCCC1C2c1ccccc1 (stereo unspecified) | 100.8
O=C1NC(=O)N(c2ccc(Cl)cc2)C(=O)/C1=C/c1ccccc1 | .
COc1ccc(C2CC(=O)C3=C(C2)Nc2ccccc2NC3c2coc3c(Cl)cc(Cl)cc3c2=O)cc1 (stereo unspecified) | 105
COC(=O)C(CCSC)NC(=O)c1cccs1 (stereo unspecified) | .
O=C(Cn1cc(/C=C2\SC(=O)NC2=O)c2ccccc21)Nc1ccccc1 | .
CCOc1cc(/C=c2\sc3n(c2=O)C(c2cccc(OC)c2)C(C(=O)Nc2ccccc2)=C(C)N=3)ccc1O (stereo unspecified) | .
Cc1ccc(NC(=O)c2c(C(=O)O)cccc2[N+](=O)[O-])c(Br)c1 | .

Screens: PubChem, Sanford-Burnham Center for Chemical Genomics
